Data published in PubChem BioAssay (EPA / NIEHS).
Records with an inconclusive call do not appear. The source made the active and inactive calls. How the source made its calls, unless noted: active means hit-call score of the fitted dose curve at least 0.9, where 1 is the maximum; inconclusive means response in the unintended direction; inactive means score below 0.9.

Columns and labels:
[1] = ATG_TAL_CIS: Attagene CIS-FACTORIAL HepG2 Assay for human TAL Basal Promoter (AID 2282966; active means hit-call score of the fitted dose curve at least 0.9, where 1 is the maximum; inactive means score below 0.9;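 further: background control endpoint measuring basal TAL promoter reporter mRNA not a specific factor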); settings: HepG2 Attagene cis-factorial TAL promoter reporter; actives raise or lower the signal
In short: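 Steps: transfect HepG2 with multiple reporter transcription units; dose 24 h; isolate RNA, reverse-transcribe, PCR-amplify, label with 6-FAM, digest with HpaI; resolve by capillary electrophoresis. Bidirectional fitting against DMSO baseline.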

[2] = ATG_TGFb_CIS: Attagene CIS-FACTORIAL HepG2 Assay for human Transforming Growth Factor (TGF) (AID 2282967; active means hit-call score of the fitted dose curve at least 0.9, where 1 is the maximum; inactive means score below 0.9); settings: HepG2 Attagene CIS TGFb reporter, mRNA transcription; actives raise or lower the signal
In short: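 Endogenous TGFB1-linked transcription factor activity read as reporter mRNA via RT-PCR and capillary electrophoresis, 24 h after dosing transiently transfected HepG2 cells. Gain or loss of signal fitted relative to DMSO.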

[3] = biological target: X-box-binding protein 1 (Homo sapiens) (UniProt P17861); experiment: ATG_Xbp1_CIS: Attagene CIS-FACTORIAL HepG2 Assay for human X-box Binding Protein 1 (XBP1) (AID 2282972; active means hit-call score of the fitted dose curve at least 0.9, where 1 is the maximum; inactive means score below 0.9); settings: HepG2 XBP1 cis-element reporter, Attagene multiplex; actives raise or lower the signal
Chain of X-box-binding protein 1 (Homo sapiens) (P17861 whole entry, looked up): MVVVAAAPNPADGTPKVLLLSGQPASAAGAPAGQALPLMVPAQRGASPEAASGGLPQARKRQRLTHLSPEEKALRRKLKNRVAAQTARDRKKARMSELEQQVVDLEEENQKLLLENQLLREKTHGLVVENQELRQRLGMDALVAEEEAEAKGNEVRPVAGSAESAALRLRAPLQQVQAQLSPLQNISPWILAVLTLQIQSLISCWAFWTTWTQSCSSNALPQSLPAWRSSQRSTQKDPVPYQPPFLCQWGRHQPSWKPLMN
In short: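 HepG2 cells transiently transfected with cis-regulated multiple reporter transcription units; endogenous transcription factor activity measured 24 hours after chemical dosing. Reporter mRNA quantified by RT-PCR, 6-FAM primer extension, HpaI digestion and capillary electrophoresis; bidirectional fitting versus DMSO.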

[4] = ATG_M_19_TRANS: Attagene TRANS-FACTORIAL HepG2 Assay for M19 Transcription Factor (Internal Marker) (AID 2282974); settings: HepG2 Attagene TRANS-FACTORIAL M19 internal marker reporter
In short: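 Multiplexed TRANS format: HepG2 liver cells bearing transient GAL4-UAS reporter units, chemical treatment 24 h, reporter transcripts quantified by RT-PCR plus capillary electrophoresis. DMSO defines baseline.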

[5] = ATG_GAL4_TRANS: Attagene TRANS-FACTORIAL HepG2 Assay for GAL4 (Internal Marker) (AID 2282976); settings: HepG2 Attagene TRANS GAL4 internal marker reporter
In short: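 Liver HepG2 line bearing multiplexed GAL4-UAS reporter constructs; 24 h chemical treatment. Transcripts were quantified as fluorescent fragments on capillary electrophoresis after RT-PCR and HpaI cut, with activity fitted upward from DMSO.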

[6] = biological target: Glucocorticoid receptor (Homo sapiens) (UniProt P04150); experiment: ATG_GR_TRANS: Attagene TRANS-FACTORIAL HepG2 Assay for human Glucocorticoid Receptor (GR) (AID 2282978); settings: HepG2 Attagene TRANS GR reporter, mRNA transcription;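 further: activators score as hits since higher reporter transcript over DMSO is fitted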
Chain of Glucocorticoid receptor (Homo sapiens) (P04150 whole entry, looked up, the tested form may be a part): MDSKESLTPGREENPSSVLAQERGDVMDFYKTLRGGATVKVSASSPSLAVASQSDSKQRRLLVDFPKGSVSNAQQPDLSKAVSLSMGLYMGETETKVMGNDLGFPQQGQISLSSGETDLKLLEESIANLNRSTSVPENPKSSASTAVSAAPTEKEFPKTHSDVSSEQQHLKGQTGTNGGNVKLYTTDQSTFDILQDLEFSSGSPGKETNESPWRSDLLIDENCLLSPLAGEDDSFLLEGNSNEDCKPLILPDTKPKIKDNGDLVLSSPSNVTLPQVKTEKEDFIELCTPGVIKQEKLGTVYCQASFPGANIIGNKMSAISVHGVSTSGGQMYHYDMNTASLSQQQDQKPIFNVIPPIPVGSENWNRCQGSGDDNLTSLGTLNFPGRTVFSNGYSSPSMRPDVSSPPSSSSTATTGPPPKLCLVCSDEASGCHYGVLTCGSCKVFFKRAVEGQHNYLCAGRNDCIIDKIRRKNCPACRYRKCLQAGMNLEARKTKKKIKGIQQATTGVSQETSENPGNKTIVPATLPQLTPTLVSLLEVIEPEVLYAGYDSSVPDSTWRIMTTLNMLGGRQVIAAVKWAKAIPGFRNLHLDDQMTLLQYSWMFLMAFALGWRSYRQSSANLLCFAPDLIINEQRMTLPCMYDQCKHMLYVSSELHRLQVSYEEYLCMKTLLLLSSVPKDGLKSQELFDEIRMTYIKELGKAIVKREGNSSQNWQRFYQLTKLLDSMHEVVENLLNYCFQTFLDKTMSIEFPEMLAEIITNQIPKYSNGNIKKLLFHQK
In short: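 Transiently transfected HepG2 cells express chimeric NR-GAL4 proteins acting on GAL4-UAS reporter units. Compounds are applied for 24 h. mRNA induction over DMSO is measured by capillary electrophoresis.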

[7] = biological target: Oxysterols receptor LXR-alpha (Homo sapiens) (UniProt Q13133); experiment: ATG_LXRa_TRANS: Attagene TRANS-FACTORIAL HepG2 Assay for human Liver X Receptor alpha (LXRa) (AID 2282980); settings: HepG2 Attagene TRANS reporter, LXRa transactivation
Chain of Oxysterols receptor LXR-alpha (Homo sapiens) (Q13133 whole entry, looked up, the tested form may be a part): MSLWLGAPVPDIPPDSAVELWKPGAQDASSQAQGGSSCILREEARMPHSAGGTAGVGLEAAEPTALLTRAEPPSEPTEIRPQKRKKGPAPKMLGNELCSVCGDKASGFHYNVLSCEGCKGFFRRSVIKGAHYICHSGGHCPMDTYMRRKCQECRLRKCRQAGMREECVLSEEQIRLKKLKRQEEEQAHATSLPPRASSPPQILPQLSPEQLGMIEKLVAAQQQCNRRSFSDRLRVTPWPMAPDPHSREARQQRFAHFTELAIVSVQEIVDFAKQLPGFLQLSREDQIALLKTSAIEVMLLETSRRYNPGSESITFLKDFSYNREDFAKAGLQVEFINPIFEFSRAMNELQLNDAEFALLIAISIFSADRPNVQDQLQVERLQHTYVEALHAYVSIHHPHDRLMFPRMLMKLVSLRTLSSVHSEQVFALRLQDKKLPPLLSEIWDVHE
In short: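 In this multiplexed TRANS system, compounds act on HepG2 cells carrying GAL4-UAS reporter units and a receptor-GAL4 fusion for 24 h. Induced reporter RNA is amplified, fluorescently labelled and sized by capillary electrophoresis, with DMSO as baseline.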

[8] = biological target: Oxysterols receptor LXR-beta (Homo sapiens) (UniProt P55055); experiment: ATG_LXRb_TRANS: Attagene TRANS-FACTORIAL HepG2 Assay for human Liver X Receptor beta (LXRb) (AID 2282981); settings: HepG2 Attagene TRANS GAL4-LXRb reporter, mRNA
Chain of Oxysterols receptor LXR-beta (Homo sapiens) (P55055 whole entry, looked up, the tested form may be a part): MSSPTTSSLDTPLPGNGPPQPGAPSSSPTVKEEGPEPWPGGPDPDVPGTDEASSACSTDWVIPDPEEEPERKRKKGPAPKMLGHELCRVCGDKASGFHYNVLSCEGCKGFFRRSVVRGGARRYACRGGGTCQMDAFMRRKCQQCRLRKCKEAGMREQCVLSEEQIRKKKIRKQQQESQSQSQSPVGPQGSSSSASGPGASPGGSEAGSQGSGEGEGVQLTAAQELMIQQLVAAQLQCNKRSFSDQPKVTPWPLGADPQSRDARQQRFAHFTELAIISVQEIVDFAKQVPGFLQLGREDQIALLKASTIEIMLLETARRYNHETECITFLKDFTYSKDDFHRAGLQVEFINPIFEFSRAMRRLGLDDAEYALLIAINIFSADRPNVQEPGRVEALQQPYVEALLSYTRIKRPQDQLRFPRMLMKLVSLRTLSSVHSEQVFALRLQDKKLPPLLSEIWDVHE
In short: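 Transient transfection HepG2 (multiplexed RTUs, GAL4-UAS); NR-Gal4 chimera; 24 h exposure; RNA → RT-PCR → 6-FAM primer extension → HpaI → CE; increase vs DMSO.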

[9] = biological target: Hepatocyte nuclear factor 4-alpha (Homo sapiens) (UniProt P41235); experiment: ATG_HNF4a_TRANS: Attagene TRANS-FACTORIAL HepG2 Assay for human Hepatocyte Nuclear Factor 4 alpha (HNF4a) (AID 2282982); settings: HepG2 HNF4a transactivation reporter, mRNA readout
In short: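 Readout is fluorescent reporter-transcript fragments resolved by capillary electrophoresis after RT-PCR from HepG2 cells dosed for 24 h. Cells carried transfected GAL4-UAS reporter constructs measuring exogenous NR-GAL4 chimera activity; DMSO served as baseline.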

[10] = ATG_M_06_TRANS: Attagene TRANS-FACTORIAL HepG2 Assay for M06 Transcription Factor (Internal Marker) (AID 2282983); settings: HepG2 Attagene TRANS M06 internal marker reporter;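 further: reporter transcript level by RT-PCR then capillary electrophoresis fluorescence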
In short: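 Internal-marker background readout from a multiplexed TRANS reporter system in HepG2; 24 h dosing; mRNA induction quantified by RT-PCR plus capillary electrophoresis fluorescence; DMSO as negative control and baseline.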

[11] = ATG_M_32_TRANS: Attagene TRANS-FACTORIAL HepG2 Assay for M32 Transcription Factor (Internal Marker) (AID 2282984); settings: HepG2 Attagene TRANS M32 internal marker reporter;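 further: transcript level of a background control reporter unit measured by RT-PCR and capillary electrophoresis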
In short: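 Measures reporter mRNA induction in human HepG2 liver cells after 24 h chemical treatment. Transcripts from transiently transfected GAL4-UAS reporter units are amplified, fluorescently labelled and sized by capillary electrophoresis; gain of signal relative to DMSO.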

[12] = biological target: Nuclear receptor subfamily 4 group A member 2 (Homo sapiens) (UniProt P43354); experiment: ATG_NURR1_TRANS: Attagene TRANS-FACTORIAL HepG2 Assay for human Nuclear Receptor Related Protein 1 (NURR1) (AID 2282985); settings: HepG2 Attagene TRANS reporter, mRNA readout
Chain of Nuclear receptor subfamily 4 group A member 2 (Homo sapiens) (P43354 whole entry, looked up, the tested form may be a part): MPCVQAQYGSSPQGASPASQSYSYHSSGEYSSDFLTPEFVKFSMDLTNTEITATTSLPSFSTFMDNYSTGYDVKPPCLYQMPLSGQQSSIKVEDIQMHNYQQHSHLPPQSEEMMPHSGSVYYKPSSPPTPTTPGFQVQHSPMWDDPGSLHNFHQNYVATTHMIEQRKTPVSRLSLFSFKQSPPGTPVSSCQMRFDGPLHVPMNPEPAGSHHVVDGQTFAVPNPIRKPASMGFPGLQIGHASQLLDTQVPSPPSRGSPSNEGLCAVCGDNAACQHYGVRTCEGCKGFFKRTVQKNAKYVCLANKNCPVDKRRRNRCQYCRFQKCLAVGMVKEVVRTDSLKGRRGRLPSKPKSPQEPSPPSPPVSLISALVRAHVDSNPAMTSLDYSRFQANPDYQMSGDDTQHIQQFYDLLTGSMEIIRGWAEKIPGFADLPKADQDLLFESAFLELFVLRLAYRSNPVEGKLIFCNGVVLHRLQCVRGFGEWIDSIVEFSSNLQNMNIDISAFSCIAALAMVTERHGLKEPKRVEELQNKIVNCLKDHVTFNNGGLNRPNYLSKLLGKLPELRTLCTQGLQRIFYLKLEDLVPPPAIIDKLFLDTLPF
In short: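 Transient transfection of HepG2, human liver cells, with multiple GAL4-UAS reporter transcription units. Cells dosed 24 h, RNA isolated, reverse-transcribed, PCR-amplified, FAM-labelled, HpaI-digested, sized by capillary electrophoresis. DMSO served as negative control.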

[13] = biological target: Transcriptional activator Myb (Homo sapiens) (UniProt P10242); experiment: ATG_Myb_CIS: Attagene CIS-FACTORIAL HepG2 Assay for human Myeloblastosis (Myb) Proto-Oncogene Transcription Factor (AID 2282986; active means hit-call score of the fitted dose curve at least 0.9, where 1 is the maximum; inactive means score below 0.9); settings: HepG2 Attagene CIS-FACTORIAL Myb reporter transcription; actives raise or lower the signal
Chain of Transcriptional activator Myb (Homo sapiens) (P10242 whole entry, looked up): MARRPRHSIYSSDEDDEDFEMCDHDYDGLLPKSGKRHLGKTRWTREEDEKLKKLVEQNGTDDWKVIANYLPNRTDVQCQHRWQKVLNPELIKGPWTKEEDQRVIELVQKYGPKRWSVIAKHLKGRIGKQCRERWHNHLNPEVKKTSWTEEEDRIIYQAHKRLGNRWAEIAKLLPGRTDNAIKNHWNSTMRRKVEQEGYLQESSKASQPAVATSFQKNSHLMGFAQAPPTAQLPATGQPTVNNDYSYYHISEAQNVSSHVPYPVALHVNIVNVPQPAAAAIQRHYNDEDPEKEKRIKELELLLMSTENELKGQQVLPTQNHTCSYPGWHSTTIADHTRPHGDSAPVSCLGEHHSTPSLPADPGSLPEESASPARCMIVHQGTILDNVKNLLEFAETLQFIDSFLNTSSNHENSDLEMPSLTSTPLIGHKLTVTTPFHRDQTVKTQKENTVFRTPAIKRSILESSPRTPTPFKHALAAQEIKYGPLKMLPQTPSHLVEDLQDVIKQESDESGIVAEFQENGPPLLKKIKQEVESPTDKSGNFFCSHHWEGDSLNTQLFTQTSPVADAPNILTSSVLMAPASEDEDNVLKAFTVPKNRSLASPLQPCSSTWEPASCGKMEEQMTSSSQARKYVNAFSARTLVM
In short: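 Using HepG2 liver cells bearing transiently transfected cis-promoter reporter constructs, the assay measures induction or loss of reporter mRNA after 24 hours of dosing. Detection used fluorescently labeled RT-PCR products separated by capillary electrophoresis.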

[14] = ATG_VDRE_CIS: Attagene CIS-FACTORIAL HepG2 Assay for human Vitamin D Receptor Element (VDRE) (AID 2282968; active means hit-call score of the fitted dose curve at least 0.9, where 1 is the maximum; inactive means score below 0.9); settings: HepG2 VDRE cis-reporter transcription, actives raise or lower the signal
In short: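 Reporter mRNA induction, quantified by capillary electrophoresis of fluorescently labelled RT-PCR products, was read 24 h after dosing HepG2 cells carrying transiently transfected cis-regulated reporter units; gain or loss relative to DMSO.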

[15] = biological target: Nuclear respiratory factor 1 (Homo sapiens) (UniProt Q16656); experiment: ATG_NRF1_CIS: Attagene CIS-FACTORIAL HepG2 Assay for human Nuclear Respiratory Factor 1 (NRF1) Orphan Gene (AID 2282987; active means hit-call score of the fitted dose curve at least 0.9, where 1 is the maximum; inactive means score below 0.9); settings: HepG2 NRF1 cis-element reporter, Attagene multiplex; actives raise or lower the signal
Chain of Nuclear respiratory factor 1 (Homo sapiens) (Q16656 whole entry, looked up): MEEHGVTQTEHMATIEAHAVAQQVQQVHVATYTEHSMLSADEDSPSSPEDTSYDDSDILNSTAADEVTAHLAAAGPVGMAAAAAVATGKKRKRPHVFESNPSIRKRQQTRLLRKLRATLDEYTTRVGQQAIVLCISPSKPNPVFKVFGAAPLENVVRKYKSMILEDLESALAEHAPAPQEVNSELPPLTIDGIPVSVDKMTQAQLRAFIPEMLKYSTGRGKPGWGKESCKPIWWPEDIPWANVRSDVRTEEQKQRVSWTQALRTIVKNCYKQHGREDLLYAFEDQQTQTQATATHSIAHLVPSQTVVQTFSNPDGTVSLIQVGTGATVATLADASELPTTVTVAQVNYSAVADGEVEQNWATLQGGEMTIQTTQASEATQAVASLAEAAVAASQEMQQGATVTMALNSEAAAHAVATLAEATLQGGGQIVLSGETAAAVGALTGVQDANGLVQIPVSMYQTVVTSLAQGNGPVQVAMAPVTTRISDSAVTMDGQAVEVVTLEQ
In short: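 Reporter mRNA induction or loss in HepG2 cells after 24 h dosing; cis-regulated reporter constructs report endogenous transcription-factor activity. Quantified by RT-PCR/capillary electrophoresis fluorescence, DMSO-referenced.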

[16] = biological target: Estrogen receptor (Homo sapiens) (UniProt P03372); experiment: ATG_ERa_TRANS: Attagene TRANS-FACTORIAL HepG2 Assay for human Estrogen Receptor alpha (ERa) (AID 2282970); settings: HepG2 Attagene TRANS ERa GAL4 reporter, mRNA
Chain of Estrogen receptor (Homo sapiens) (P03372 whole entry, looked up, the tested form may be a part): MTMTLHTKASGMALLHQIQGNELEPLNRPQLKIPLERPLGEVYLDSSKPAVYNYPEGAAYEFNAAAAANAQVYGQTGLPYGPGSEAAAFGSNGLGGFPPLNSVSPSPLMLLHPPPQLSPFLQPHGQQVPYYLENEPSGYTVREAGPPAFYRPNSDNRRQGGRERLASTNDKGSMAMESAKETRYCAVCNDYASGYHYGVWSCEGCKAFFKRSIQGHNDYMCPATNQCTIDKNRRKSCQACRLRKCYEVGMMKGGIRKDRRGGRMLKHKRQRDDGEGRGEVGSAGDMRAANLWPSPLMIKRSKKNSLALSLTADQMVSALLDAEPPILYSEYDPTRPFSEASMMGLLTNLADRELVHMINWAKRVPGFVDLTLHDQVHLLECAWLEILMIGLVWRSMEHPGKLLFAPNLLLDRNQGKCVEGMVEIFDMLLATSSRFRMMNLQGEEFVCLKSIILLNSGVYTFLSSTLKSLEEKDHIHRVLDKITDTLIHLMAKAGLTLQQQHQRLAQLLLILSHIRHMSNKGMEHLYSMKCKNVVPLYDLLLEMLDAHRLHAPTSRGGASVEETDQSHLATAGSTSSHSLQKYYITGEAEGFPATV
In short: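 Multiplexed cell-based reporter format in HepG2: chimeric ERa-Gal4 protein drives GAL4-UAS reporter transcription. Fluorescent reporter mRNA quantified by capillary electrophoresis 24 hours after dosing; endpoint fitted as signal gain against DMSO.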

[17] = biological target: Nuclear receptor subfamily 1 group I member 3 (Homo sapiens) (UniProt Q14994); experiment: ATG_CAR_TRANS: Attagene TRANS-FACTORIAL HepG2 Assay for human Constitutive Androstane Receptor (CAR) (AID 2282969); settings: HepG2 Attagene TRANS-FACTORIAL CAR reporter;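 further: activators raise reporter mRNA above DMSO so AC50 marks induction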
In short: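 Readout is reporter mRNA induction, quantified by fluorescent primer extension and capillary electrophoresis after RT-PCR. Cells were HepG2 transiently carrying chimeric NR-Gal4 constructs with GAL4-UAS reporters, treated for 24 h; activity scored upward from DMSO.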

[18] = biological target: Estrogen-related receptor gamma (Homo sapiens) (UniProt P62508); experiment: ATG_ERRg_TRANS: Attagene TRANS-FACTORIAL HepG2 Assay for human Estrogen-Related Receptor gamma (ERRg) (AID 2282977); settings: HepG2 Attagene TRANS reporter, ERRg transactivation;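 further: hits increase reporter signal over DMSO so potencies reflect activators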
Chain of Estrogen-related receptor gamma (Homo sapiens) (P62508 whole entry, looked up, the tested form may be a part): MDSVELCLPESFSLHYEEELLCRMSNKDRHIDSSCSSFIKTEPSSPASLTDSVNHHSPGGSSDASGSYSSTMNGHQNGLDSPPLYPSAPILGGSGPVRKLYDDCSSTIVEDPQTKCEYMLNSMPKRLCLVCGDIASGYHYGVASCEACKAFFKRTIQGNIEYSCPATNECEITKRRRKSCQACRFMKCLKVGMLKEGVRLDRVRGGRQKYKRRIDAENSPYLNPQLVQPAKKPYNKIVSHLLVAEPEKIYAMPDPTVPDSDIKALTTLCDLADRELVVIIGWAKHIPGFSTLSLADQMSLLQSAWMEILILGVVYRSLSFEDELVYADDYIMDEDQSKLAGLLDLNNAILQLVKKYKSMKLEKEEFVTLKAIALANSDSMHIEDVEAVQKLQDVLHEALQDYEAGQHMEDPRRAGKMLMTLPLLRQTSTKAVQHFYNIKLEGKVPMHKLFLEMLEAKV
In short: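 Transfect HepG2 with multiple GAL4-UAS reporter transcription units; dose chemicals 24 h; isolate RNA, reverse-transcribe with oligo(dT), PCR-amplify, label with 6-FAM, digest with HpaI; size fragments by capillary electrophoresis. DMSO serves as negative control.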

[19] = biological target: Bile acid receptor (Homo sapiens) (UniProt Q96RI1); experiment: ATG_FXR_TRANS: Attagene TRANS-FACTORIAL HepG2 Assay for Farnesoid X Receptor (FXR) (AID 2282979); settings: HepG2 Attagene TRANS FXR-GAL4 reporter transcription;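 further: hits raise reporter mRNA above DMSO so AC50 marks FXR activation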
In short: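 After 24 h chemical treatment of transfected HepG2 cells, GAL4-UAS reporter transcripts driven by an exogenous FXR-GAL4 fusion were measured by RT-PCR and capillary electrophoresis. Increases over DMSO were fitted.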

Measured: AC50

Cc1ccc(C(C)C)cc1
inactive: [1] | [2] | [14] | [3] | [7] | [8] | [10] | [12] | [13] | [15]

O=c1ccc2ccccc2o1
inactive: [1] | [2] | [16] | [3] | [5] | [10] | [13]

NCc1cccc(C2CCN(C(=O)c3ccc(C#Cc4ccccc4F)o3)CC2)c1
active: [14] 14.3 µM | [16] 9.53 µM | [3] 14 µM | [7] 8.2 µM
not listed: [4] | [5] | [6] | [17] | [18] | [19]
inactive: all other assays above

c1ccc2n[nH]nc2c1
not listed: [8] | [9] | [11] | [14] | [16] | [18] | [19]
inactive: all other assays above

Cc1occc1C(=O)Nc1ccc(C(=O)N2CCC(F)(F)/C(=C\C(=O)N3CCC(N4CCCCC4)CC3)c3ccccc32)cc1
inactive: [1] | [16] | [6] | [7] | [8] | [9] | [10] | [11] | [13]
active: [2] 49.8 µM | [14] 34.5 µM | [3] 51.2 µM

CN(C)c1ccc(C(=C2C=CC(=[N+](C)C)C=C2)c2ccc(N(C)C)cc2)cc1
active: [3] 2.28 µM
inactive: [1] | [2] | [14] | [4] | [11] | [13]

CC(C)(C)c1cc(/C=C2\SC(N)=NC2=O)cc(C(C)(C)C)c1O
active: [14] 4.48 µM | [3] 20.8 µM
not listed: [4] | [7] | [8] | [9] | [17] | [19]
inactive: all other assays above

NC(=O)c1nc(-c2cccc(-c3cc(F)ccc3OCC(F)(F)C(F)(F)F)c2)n[nH]1
active: [14] 13.7 µM | [3] 44.6 µM | [12] 50.1 µM
not listed: [7] | [8] | [9] | [10] | [16] | [17]
inactive: all other assays above

COc1cc(C(=O)NC2CCN(C)CC2)ccc1Nc1ncc2c(n1)N(C1CCCC1)CC(F)(F)C(=O)N2C
active: [14] 3.09 µM | [3] 2.31 µM
not listed: [4] | [5] | [9] | [11] | [12] | [17] | [18]
inactive: all other assays above
